An excerpt weighted towards active compounds, which were near 0.87% of everything screened.
TDP1 inh – blocks human tyrosyl-DNA phosphodiesterase 1; Q9NUW8; recombinant TDP1, AlphaScreen DNA substrate cleavage; Potency, µM (highest dose often 130 µM), inactives show top-dose activity change, negative = inhibition, most hits filed as inhibitors; actives 0.28% (n = 350,000); AID 485290; further: nearly all actives have a fitted effect of over 40% in size
Target sequence (Q9NUW8 whole entry, looked up): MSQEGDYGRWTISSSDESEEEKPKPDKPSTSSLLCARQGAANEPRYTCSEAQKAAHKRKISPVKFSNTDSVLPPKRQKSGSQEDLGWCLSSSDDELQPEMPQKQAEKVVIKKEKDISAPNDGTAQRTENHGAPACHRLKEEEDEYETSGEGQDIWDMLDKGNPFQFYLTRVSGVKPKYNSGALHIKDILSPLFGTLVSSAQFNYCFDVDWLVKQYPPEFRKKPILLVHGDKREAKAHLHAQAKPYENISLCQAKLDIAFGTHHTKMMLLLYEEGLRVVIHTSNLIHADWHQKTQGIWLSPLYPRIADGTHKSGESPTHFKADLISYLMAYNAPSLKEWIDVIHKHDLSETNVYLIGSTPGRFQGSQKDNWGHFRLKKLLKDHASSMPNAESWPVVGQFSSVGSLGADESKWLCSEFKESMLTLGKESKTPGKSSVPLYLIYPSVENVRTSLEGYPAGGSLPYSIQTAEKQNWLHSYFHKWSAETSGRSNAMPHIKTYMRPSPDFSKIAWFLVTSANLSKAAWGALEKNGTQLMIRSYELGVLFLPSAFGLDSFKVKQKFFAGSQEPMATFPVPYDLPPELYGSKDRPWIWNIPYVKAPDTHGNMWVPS
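Compounds were preincubated with Tdp1 (1 nM final) for 15 min at room temperature before substrate (15 nM final) started a 5 min reaction; beads (10 ug/ml final) were then added for 10 min before AlphaScreen detection.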
RECQ1 inh-1 – inhibitors of human RECQ1 DNA helicase. RECQ1 DNA unwinding, red fluorescence kinetic read. actives 0.54% (n = 240,000). AID 2549. Potency, µM (top dose mostly 57.3 µM), for inactives: at the top dose activity, negative = inhibition, usual class: inhibitors;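 further: plate controls were vehicle for no effect and no enzyme for full effect; nearly all actives have a fitted effect of over 30% in size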
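RECQ1T1 50 nM; forked duplex (20 bp + 30-nt ss tails) 200 nM, ATP 2 mM final; pH 8.0, 2 mM MgCl2, 2.5 ug/ml poly(dI-dC); 15 min compound preincubation; discontinuous kinetic read over 2 h at RT.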
BLM helicase inh – inhibitors of human Bloom syndrome helicase BLM; recombinant BLM DNA unwinding, fluorescence dequenching; AID 2528; actives 0.2% (n = 350,000); P54132; Potency, µM (series often up to 56.1 µM), for the others: top-dose activity change, negative = inhibition, actives largely listed as inhibitors;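 further: plate controls were vehicle for no effect and no enzyme for full effect; nearly all actives have a fitted effect of over 35% in size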
APE1 inh – APE1 (human) endonuclease inhibition | recombinant APE1, TAMRA/BHQ-2 abasic DNA cleavage fluorescence | Potency, µM (top dose mostly 65.8 µM), for inactives: top-dose activity change, negative = inhibition, usual class: inhibitors | actives 0.35% (n = 350,000);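 further: plate controls were vehicle for no effect and reference inhibitor for full effect; nearly all actives have a fitted effect of over 55% in size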
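Kinetic fluorescence read (525 ex/598 em nm, three reads 60 s apart) of AP-site incision; signal = third minus first read. Enzyme 0.75 nM, dual-labelled THF duplex 50 nM, compound preincubation 15 min RT.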
RGS4 inhibitor – inhibitors of human regulator of G protein signaling 4; P49798; Transcreener GDP fluorescence polarization, RGS4-accelerated GTP hydrolysis; AID 504845; actives 0.039% (n = 390,000); Potency, µM (top dose mostly 114 µM), for the others: at the top dose activity change, negative = inhibition, hits mostly inhibitors; further: nearly all actives have a fitted effect of over 75% in size
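MLSMR compounds (23 nl, pin-transferred) preincubated 10 min at room temperature with a 500nM (2x) first reagent, then RGS4 at 900nM (2x) plus Transcreener GDP mix added; fluorescence polarization (620/688 nm) read before and after 90 min at 30 °C.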
KAT2A inh – inhibitors of human GCN5L2 histone acetyltransferase; Q92830; GCN5L2 HAT assay, ThioGlo1 CoA-SH fluorescence; Potency, µM (titrated, usually from 58.9 µM), for the others: at the top dose activity change, negative = inhibition, usual class: inhibitors; actives 0.21% (n = 390,000)
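Compounds, pin-transferred from DMSO stocks, meet 20nM GCN5L2 for 15 min before the reaction begins with H3(1-25) peptide (75uM) and acetyl-CoA (70uM). Thiol-reactive ThioGlo1 reports CoA release over 20 min at room temperature.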
RECQ1 conf – confirmation of human RECQ1 helicase inhibitors; AID 2708; Potency, µM (series often up to 229 µM), inactives show top-dose activity change, negative = inhibition, usual class: inhibitors; actives 28% (n = 610); RECQ1 helicase DNA unwinding, fluorescence; shares compounds with RECQ1 inh-1; further: nearly all actives have a fitted effect of over 45% in size
ADP FP counter – ADP displacement flagged in RECQ1 inhibitor counter-screen | shares compounds with RECQ1 inh-1 | ADP fluorescence polarization displacement counterscreen | Potency, µM (top dose mostly 228 µM), for the others: at the top dose activity change, negative = inhibition, usual class: inhibitors | actives 27% (n = 530) | AID 2711; further: nearly all actives have a fitted effect of over 45% in size
RECQ1 inh-2 – RECQ1 helicase inhibition confirmed, round 2; Potency, µM (doses to about 119 µM), for inactives: at the highest dose activity, negative = inhibition, hits mostly inhibitors; recombinant RECQ1 DNA unwinding, red fluorescence; actives 15% (n = 1,100); shares compounds with RECQ1 inh-1; further: nearly all actives have a fitted effect of over 50% in size
Starred values were filed as active, the others as inactive; i = inactive; ? = inconclusive; . = no result shown; [ ] = dose if it differs, or a comment. The call rests on the fitted dose curve; in most records, active means well fitted curve in the direction sought with a large enough effect; inconclusive means small, poorly fitted or top-dose-only effect, or another doubt; inactive means no such curve, though single readings can be large; an effect the other way counts as inactive or inconclusive. Unless noted, on the % scale 0 is the no-effect control and ±100 the full control effect; potency means the concentration at half of the fitted maximal effect.

SMILES	TDP1 inh	RECQ1 inh-1	BLM helicase inh	APE1 inh	RGS4 inhibitor	KAT2A inh	RECQ1 inh-2	others
CCn1c(CSc2nnc3ccccn23)nc2cc(C(=O)O)ccc21	2%	10µM*	-7%	-7%	?	-1%	56µM*	RECQ1 conf=45µM*;ADP FP counter=2µM*
O=C1C(=O)C(c2cc(O)c(O)c(O)c2)Oc2cc(O)cc(O)c21 (stereo not drawn)	.	.	.	.	?	.	.	RECQ1 conf=1µM*
CS(=O)(=O)/C=C/c1nc(Nc2cc(F)cc(F)c2)c2ncn(CC(F)F)c2n1	1%	.	.	.	.	.	.
CCCCNC(=O)CN1CCN(c2ncc(NC(=O)c3ccc(Cl)cc3)cc2C(=O)O)CC1	-11%	.	0%	.	4%	-8%	.
Brc1cc2c(cc1Br)OCCOCCOCCOCCO2	-1%	-2%	-3%	4%	?	1%	.
Cc1ccc(Nc2nc(Nc3ccc(Cl)cc3)nc(N3CCOCC3)n2)cc1	-2%	.	.	.	-14%	.	.	RECQ1 conf=-15%[69.1 µM]
COc1c(O)cc2c(c1O)[C@@H]1O[C@H](CO)[C@@H](O)[C@H](O)[C@H]1OC2=O	.	.	-2%	8%	-29%	-16%	.
Cc1ccccc1NS(=O)(=O)c1cc(C(=O)N2CCc3ccccc3C2)ccc1C	7%	?	-7%	-4%	-6%	-11%	-8%
CSc1ccc(C2C(C#N)=C(N)Oc3c2ccc(=O)c2c(C)oc(C)c32)cc1 (stereo not drawn)	-2%	?	-4%	?	?	?	?
O=c1[nH]c(SCc2ccccc2)ncc1S(=O)(=O)c1ccccc1	.	.	.	.	0%	.	.
C=Cc1c(C)c2cc3nc(cc4[nH]c(cc5nc(cc1[nH]2)C(C)=C5CCC(=O)OC)c(CCC(=O)O)c4C)[C@@]1(C)C3=CC=C(C(=O)OC)[C@H]1C(=O)OC	.	.	.	0%[21 µM]	.	.	.
CCCCC(=O)Nc1ccc(C(=O)NNC(=O)CCc2ccccc2)cc1	.	-22%	-9%	-4%	-6%	23%	.
COc1ccc(OC)c(CNC(=O)c2ccc3c(c2)c(C)c(C)n3Cc2ccc(Cl)cc2)c1	5%	.	-6%	.	-7%	-15%	.
Cc1ccc(NS(=O)(=O)c2cc3c(cc2N(C)C)NC(=O)CC3)cc1C	0%	.	.	.	.	.	.
CCCCCCCCCCCCCCCCCC(=O)OCC(C)O (stereo not drawn)	-7%	-4%	-6%	?	.	5%	.
COc1ccc(-c2cc3nc(-c4ccccc4)cc(N4CCCC(O)C4)n3n2)cc1 (stereo not drawn)	-13%	?	-12%	6%	-12%	-5%	-11%
Cc1ccc(NC(=O)C(c2ccc(Cl)cc2)N2CCOCC2)cc1 (stereo not drawn)	5%	-3%	-6%	7%	4%[11.4 µM]	-10%	.
CCN1CCN(c2cc(C)c3cc(NC(=O)c4ccc(OC)c(OC)c4)ccc3n2)CC1	3%	22µM*	-7%	-1%	6%	-16%	?
Cc1cn(C2OC(COC(=O)c3ccccc3)C(OC(=O)c3ccccc3)C2OC(=O)c2ccccc2)c(=O)[nH]c1=O (stereo not drawn)	5%	i	-6%	1%	-2%	-5%	.
O=c1cc(-c2ccccc2)nc2nc(-c3ccco3)[nH]n12	2%	25µM*	-15%	-6%	17%	-2%	-4%
CCC(C)NC(=O)CNC(=O)c1nn(-c2ccc(OC)c(Cl)c2)c(=O)c2ccccc12 (stereo not drawn)	.	.	-1%	-20%	4%	-10%	.
CC(C)CC(=O)Nc1ccc(-c2cn3cccnc3n2)cc1	.	.	0%	29%	-5%	?	.
CCN1/C(=C/c2ccc3ccccc3[n+]2CC)C=Cc2ccccc21	5%	?	-9%	-4%	-15%	-4%[0.501 µM]	50µM*
C=CCn1c(SCC(=O)NCc2ccccc2)nnc1-c1ccccc1O	4%	-2%	-6%	-5%	-5%	-3%	.	RECQ1 conf=-3%;ADP FP counter=4%
O=C(CNC(=O)c1ccc(S(=O)(=O)N2CCCC2)cc1)N/N=C/c1ccc(Cl)cc1Cl	5%	-6%	3%	-3%	6%	-9%	.	RECQ1 conf=-7%;ADP FP counter=6%
SMILES	TDP1 inh	RECQ1 inh-1	BLM helicase inh	APE1 inh	RGS4 inhibitor	KAT2A inh	RECQ1 inh-2	others
Cc1cc(O)c2c(c1)OC1(C)CCC3C(C)(C)CCCC34COC2C14 (stereo not drawn)	.	.	-10%	.	.	-16%	.
Cc1ccc(/C=N/NC(=O)C(=O)N/N=C/c2ccc(C)o2)o1	-2%	-15%	-13%	5%	18%	-9%	.
Cc1cnc(CNc2ncnc3ccc(-c4ccc(N(C)C)cc4)cc23)cn1	.	25µM*	-22%	-9%	.	-23%	?
COc1ccc2c(c1)c1c(c(=O)n(-c3ccccc3C)c(=O)n1CC(=O)N1CCCC1)n2C	0%	.	-2%	.	16%	?	.
COc1ccccc1CNC(=O)c1cc2ccc3ccc(C)[nH]c3c2n1	5%	.	-4%	.	-10%	3%	.
O=C(O)C(C(=O)/C=C/c1ccco1)=C1SCCS1	20µM*	?	-14%	25µM*	-30%	-11%	?
CCOC(=O)C(C)Oc1cccc2c(=O)n(CC(=O)NCc3ccc4c(c3)OCO4)ccc12 (stereo not drawn)	2%	-11%	3%	14%	13%	-15%	.	RECQ1 conf=7%;ADP FP counter=?
O=C(O)c1cccc(-c2nc(-c3ccccc3C(F)(F)F)no2)c1	.	.	.	7%	.	.	.
Nc1nc(Nc2cc(F)cc(F)c2)nc(NC2CCCC2)n1	1%	.	.	.	.	.	.
CCc1sc(C(C2C(=O)CC(C)(C)CC2=O)C2C(=O)CC(C)(C)CC2=O)cc1[N+](=O)[O-]	0%	3.2µM*	-4%	-7%	-132%	-3%	-12%
Cc1ccc(NC(=S)NC(=O)c2sc3ccccc3c2Cl)c(C(=O)O)c1	2%	7%	-14%	-3%	.	-3%	.	RECQ1 conf=89µM*;ADP FP counter=?
COc1ccc(S(=O)(=O)Nc2ccccc2C(=O)Nc2nc(-c3ccc(F)cc3)cs2)cc1OC	8%	?	-8%	-6%	15%	-29%	?

Compound activity from PubChem.
